Data reported in the supplement of paper PMC4466140.

The binders below were run against AgAbp1 (assay: SPOT peptide array binding signal intensity (averaged, normalized) (arbitrary units (background-subtracted, floor 0; scale differs between SH3 domains)); higher = stronger binding of the SH3 domain to the peptide).
Outline: (§1)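 Detection of bound protein relied on anti-GST antibody, an HRP anti-mouse secondary and luminol, with imaging and quantification in Genespotter. The bound protein was GST-fused SH3 domains from four yeast species, incubated at 10 μg/ml overnight at 4°C in TBS-based blocking buffer on cellulose membranes carrying synthetic 15-mer peptides with cysteines replaced by serines. Binding signal is normalized, background-subtracted spot intensity averaged over replicates, in arbitrary units that differ between domains.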

Binder	SPOT peptide array binding signal intensity
AAHKTKPSIPPKKVE	1520

The binders below were run against AgBbc1 in the same assay as above.
Outline: as §1

Binder	SPOT peptide array binding signal intensity
AAHKTKPSIPPKKVE	≤ 0

The binders below were run against AgBem1-D1 in the same assay as above.
Outline: as §1

Binder	SPOT peptide array binding signal intensity
AAHKTKPSIPPKKVE	≤ 0

These binders were tested against AgBzz1-D1 in the same assay as above.
Outline: as §1

Binder	SPOT peptide array binding signal intensity
AAHKTKPSIPPKKVE	57.5

Each binder was assayed against AgBzz1-D2 in the same assay as above.
Outline: as §1

Binder	SPOT peptide array binding signal intensity
AAHKTKPSIPPKKVE	5.5

Each binder was assayed against AgCyk3 in the same assay as above.
Outline: as §1

Binder	SPOT peptide array binding signal intensity
AAHKTKPSIPPKKVE	≤ 0

These binders were tested against AgFus1 in the same assay as above.
Outline: as §1

Binder	SPOT peptide array binding signal intensity
AAHKTKPSIPPKKVE	≤ 0

These binders were tested against AgHof1 in the same assay as above.
Outline: as §1

Binder	SPOT peptide array binding signal intensity
AAHKTKPSIPPKKVE	20

Each binder was assayed against AgHse1 in the same assay as above.
Outline: as §1

Binder	SPOT peptide array binding signal intensity
AAHKTKPSIPPKKVE	≤ 0

The binders below were run against AgLsb1 in the same assay as above.
Outline: as §1

Binder	SPOT peptide array binding signal intensity
AAHKTKPSIPPKKVE	≤ 0

These binders were tested against AgLsb4 in the same assay as above.
Outline: as §1

Binder	SPOT peptide array binding signal intensity
AAHKTKPSIPPKKVE	≤ 0

These binders were tested against AgMyo5 in the same assay as above.
Outline: as §1

Binder	SPOT peptide array binding signal intensity
AAHKTKPSIPPKKVE	3.75

What follows are binders tested against AgNbp2 in the same assay as above.
Outline: as §1

Binder	SPOT peptide array binding signal intensity
AAHKTKPSIPPKKVE	≤ 0

These binders were tested against AgRvs167 in the same assay as above.
Outline: as §1

Binder	SPOT peptide array binding signal intensity
AAHKTKPSIPPKKVE	1

The binders below were run against AgSho1 in the same assay as above.
Outline: as §1

Binder	SPOT peptide array binding signal intensity
AAHKTKPSIPPKKVE	8

The binders below were run against AgSla1-D1-D2 in the same assay as above.
Outline: as §1

Binder	SPOT peptide array binding signal intensity
AAHKTKPSIPPKKVE	≤ 0

Each binder was assayed against AgSla1-D3 in the same assay as above.
Outline: as §1

Binder	SPOT peptide array binding signal intensity
AAHKTKPSIPPKKVE	3.25

The binders below were run against CaAbp1-D1 in the same assay as above.
Outline: as §1

Binder	SPOT peptide array binding signal intensity
AAHKTKPSIPPKKVE	2440

The binders below were run against CaAbp1-D2 in the same assay as above.
Outline: as §1

Binder	SPOT peptide array binding signal intensity
AAHKTKPSIPPKKVE	6290

The binders below were run against CaBbc1 in the same assay as above.
Outline: as §1

Binder	SPOT peptide array binding signal intensity
AAHKTKPSIPPKKVE	42

Each binder was assayed against CaBem1-D1 in the same assay as above.
Outline: as §1

Binder	SPOT peptide array binding signal intensity
AAHKTKPSIPPKKVE	≤ 0

These binders were tested against CaBzz1-D1 in the same assay as above.
Outline: as §1

Binder	SPOT peptide array binding signal intensity
AAHKTKPSIPPKKVE	257

These binders were tested against CaBzz1-D2 in the same assay as above.
Outline: as §1

Binder	SPOT peptide array binding signal intensity
AAHKTKPSIPPKKVE	243

Each binder was assayed against CaCyk3 in the same assay as above.
Outline: as §1

Binder	SPOT peptide array binding signal intensity
AAHKTKPSIPPKKVE	≤ 0

What follows are binders tested against CaFus1 in the same assay as above.
Outline: as §1

Binder	SPOT peptide array binding signal intensity
AAHKTKPSIPPKKVE	≤ 0

Each binder was assayed against CaHof1 in the same assay as above.
Outline: as §1

Binder	SPOT peptide array binding signal intensity
AAHKTKPSIPPKKVE	1.5

The binders below were run against CaHse1 in the same assay as above.
Outline: as §1

Binder	SPOT peptide array binding signal intensity
AAHKTKPSIPPKKVE	13.2

What follows are binders tested against CaLsb1 in the same assay as above.
Outline: as §1

Binder	SPOT peptide array binding signal intensity
AAHKTKPSIPPKKVE	≤ 0

Each binder was assayed against CaLsb4 in the same assay as above.
Outline: as §1

Binder	SPOT peptide array binding signal intensity
AAHKTKPSIPPKKVE	≤ 0

These binders were tested against CaMyo5 in the same assay as above.
Outline: as §1

Binder	SPOT peptide array binding signal intensity
AAHKTKPSIPPKKVE	1

Each binder was assayed against CaNbp2 in the same assay as above.
Outline: as §1

Binder	SPOT peptide array binding signal intensity
AAHKTKPSIPPKKVE	≤ 0

The binders below were run against CaRvs167 in the same assay as above.
Outline: as §1

Binder	SPOT peptide array binding signal intensity
AAHKTKPSIPPKKVE	1.67

The binders below were run against CaRvs167-3 in the same assay as above.
Outline: as §1

Binder	SPOT peptide array binding signal intensity
AAHKTKPSIPPKKVE	≤ 0

Each binder was assayed against CaSho1 in the same assay as above.
Outline: as §1

Binder	SPOT peptide array binding signal intensity
AAHKTKPSIPPKKVE	≤ 0

What follows are binders tested against CaSla1-D1-D2 in the same assay as above.
Outline: as §1

Binder	SPOT peptide array binding signal intensity
AAHKTKPSIPPKKVE	282

What follows are binders tested against CaSla1-D3 in the same assay as above.
Outline: as §1

Binder	SPOT peptide array binding signal intensity
AAHKTKPSIPPKKVE	3.25

The binders below were run against ScAbp1 in the same assay as above.
Outline: as §1

Binder	SPOT peptide array binding signal intensity
AAHKTKPSIPPKKVE	907

These binders were tested against ScBbc1 in the same assay as above.
Outline: as §1

Binder	SPOT peptide array binding signal intensity
AAHKTKPSIPPKKVE	≤ 0

The binders below were run against ScBem1-D1 in the same assay as above.
Outline: as §1

Binder	SPOT peptide array binding signal intensity
AAHKTKPSIPPKKVE	≤ 0

What follows are binders tested against ScBzz1-D1 in the same assay as above.
Outline: as §1

Binder	SPOT peptide array binding signal intensity
AAHKTKPSIPPKKVE	3.5

The binders below were run against ScBzz1-D2 in the same assay as above.
Outline: as §1

Binder	SPOT peptide array binding signal intensity
AAHKTKPSIPPKKVE	1.5

The binders below were run against ScCyk3 in the same assay as above.
Outline: as §1

Binder	SPOT peptide array binding signal intensity
AAHKTKPSIPPKKVE	≤ 0

These binders were tested against ScFus1 in the same assay as above.
Outline: as §1

Binder	SPOT peptide array binding signal intensity
AAHKTKPSIPPKKVE	≤ 0

What follows are binders tested against ScHof1 in the same assay as above.
Outline: as §1

Binder	SPOT peptide array binding signal intensity
AAHKTKPSIPPKKVE	0.5

What follows are binders tested against ScHse1 in the same assay as above.
Outline: as §1

Binder	SPOT peptide array binding signal intensity
AAHKTKPSIPPKKVE	≤ 0

Each binder was assayed against ScLsb1 in the same assay as above.
Outline: as §1

Binder	SPOT peptide array binding signal intensity
AAHKTKPSIPPKKVE	0.25

These binders were tested against ScLsb2 in the same assay as above.
Outline: as §1

Binder	SPOT peptide array binding signal intensity
AAHKTKPSIPPKKVE	0.5

Each binder was assayed against ScLsb3 in the same assay as above.
Outline: as §1

Binder	SPOT peptide array binding signal intensity
AAHKTKPSIPPKKVE	144

These binders were tested against ScLsb4 in the same assay as above.
Outline: as §1

Binder	SPOT peptide array binding signal intensity
AAHKTKPSIPPKKVE	13.5

The binders below were run against ScMyo3 in the same assay as above.
Outline: as §1

Binder	SPOT peptide array binding signal intensity
AAHKTKPSIPPKKVE	8.5

The binders below were run against ScMyo5 in the same assay as above.
Outline: as §1

Binder	SPOT peptide array binding signal intensity
AAHKTKPSIPPKKVE	2

Each binder was assayed against ScNbp2 in the same assay as above.
Outline: as §1

Binder	SPOT peptide array binding signal intensity
AAHKTKPSIPPKKVE	≤ 0

The binders below were run against ScPex13 in the same assay as above.
Outline: as §1

Binder	SPOT peptide array binding signal intensity
AAHKTKPSIPPKKVE	7

These binders were tested against ScRvs167 in the same assay as above.
Outline: as §1

Binder	SPOT peptide array binding signal intensity
AAHKTKPSIPPKKVE	3.17

The binders below were run against ScSho1 in the same assay as above.
Outline: as §1

Binder	SPOT peptide array binding signal intensity
AAHKTKPSIPPKKVE	6

Each binder was assayed against ScSla1-D1-D2 in the same assay as above.
Outline: as §1

Binder	SPOT peptide array binding signal intensity
AAHKTKPSIPPKKVE	≤ 0

Each binder was assayed against ScSla1-D3 in the same assay as above.
Outline: as §1

Binder	SPOT peptide array binding signal intensity
AAHKTKPSIPPKKVE	2.5

What follows are binders tested against SpAbp1-D1 in the same assay as above.
Outline: as §1

Binder	SPOT peptide array binding signal intensity
AAHKTKPSIPPKKVE	282

What follows are binders tested against SpBbc1 in the same assay as above.
Outline: as §1

Binder	SPOT peptide array binding signal intensity
AAHKTKPSIPPKKVE	≤ 0

These binders were tested against SpBzz1-D1 in the same assay as above.
Outline: as §1

Binder	SPOT peptide array binding signal intensity
AAHKTKPSIPPKKVE	311

The binders below were run against SpBzz1-D2 in the same assay as above.
Outline: as §1

Binder	SPOT peptide array binding signal intensity
AAHKTKPSIPPKKVE	≤ 0

The binders below were run against SpCyk3 in the same assay as above.
Outline: as §1

Binder	SPOT peptide array binding signal intensity
AAHKTKPSIPPKKVE	≤ 0

The binders below were run against SpHof1 in the same assay as above.
Outline: as §1

Binder	SPOT peptide array binding signal intensity
AAHKTKPSIPPKKVE	0.25

These binders were tested against SpHof1-2 in the same assay as above.
Outline: as §1

Binder	SPOT peptide array binding signal intensity
AAHKTKPSIPPKKVE	6

The binders below were run against SpHof1-3 in the same assay as above.
Outline: as §1

Binder	SPOT peptide array binding signal intensity
AAHKTKPSIPPKKVE	3

The binders below were run against SpHse1 in the same assay as above.
Outline: as §1

Binder	SPOT peptide array binding signal intensity
AAHKTKPSIPPKKVE	32.8

Each binder was assayed against SpLsb1 in the same assay as above.
Outline: as §1

Binder	SPOT peptide array binding signal intensity
AAHKTKPSIPPKKVE	11.5

These binders were tested against SpLsb4 in the same assay as above.
Outline: as §1

Binder	SPOT peptide array binding signal intensity
AAHKTKPSIPPKKVE	4

These binders were tested against SpMyo1 in the same assay as above.
Outline: as §1

Binder	SPOT peptide array binding signal intensity
AAHKTKPSIPPKKVE	≤ 0

These binders were tested against SpNbp2 in the same assay as above.
Outline: as §1

Binder	SPOT peptide array binding signal intensity
AAHKTKPSIPPKKVE	12.5

Each binder was assayed against SpPex13 in the same assay as above.
Outline: as §1

Binder	SPOT peptide array binding signal intensity
AAHKTKPSIPPKKVE	1

The binders below were run against SpRvs167 in the same assay as above.
Outline: as §1

Binder	SPOT peptide array binding signal intensity
AAHKTKPSIPPKKVE	9.5

These binders were tested against SpSla1-D1-D2 in the same assay as above.
Outline: as §1

Binder	SPOT peptide array binding signal intensity
AAHKTKPSIPPKKVE	4

These binders were tested against SpSla1-D3 in the same assay as above.
Outline: as §1

Binder	SPOT peptide array binding signal intensity
AAHKTKPSIPPKKVE	2.5
